Experiment [1] has as its target T1, Inhibitor of nuclear factor kappa-B kinase subunit epsilon (Homo sapiens) (UniProt Q14164).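 Further: reported values are averaged percent inhibition figures against human IKKε.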
T1 sequence (whole entry): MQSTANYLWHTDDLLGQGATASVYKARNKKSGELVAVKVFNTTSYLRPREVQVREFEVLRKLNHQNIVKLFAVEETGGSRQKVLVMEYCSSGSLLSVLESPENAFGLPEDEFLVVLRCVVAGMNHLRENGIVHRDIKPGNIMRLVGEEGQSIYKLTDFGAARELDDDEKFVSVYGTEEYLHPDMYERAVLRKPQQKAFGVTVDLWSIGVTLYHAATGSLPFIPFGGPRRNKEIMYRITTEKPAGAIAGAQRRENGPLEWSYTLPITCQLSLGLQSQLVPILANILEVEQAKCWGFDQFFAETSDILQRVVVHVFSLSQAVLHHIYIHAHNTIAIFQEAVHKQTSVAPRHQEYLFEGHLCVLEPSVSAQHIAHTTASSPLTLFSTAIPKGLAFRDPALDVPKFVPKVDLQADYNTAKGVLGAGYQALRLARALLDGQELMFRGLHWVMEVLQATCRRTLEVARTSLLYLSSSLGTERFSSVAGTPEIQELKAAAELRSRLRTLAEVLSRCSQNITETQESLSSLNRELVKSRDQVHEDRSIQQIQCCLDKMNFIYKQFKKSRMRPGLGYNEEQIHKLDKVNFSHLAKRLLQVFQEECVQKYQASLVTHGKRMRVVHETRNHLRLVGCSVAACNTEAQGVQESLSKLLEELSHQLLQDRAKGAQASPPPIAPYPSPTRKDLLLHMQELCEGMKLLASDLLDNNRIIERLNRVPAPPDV
The conditions noted are these: at 1 µM.

In experiment [2] the target is T2, Serine/threonine-protein kinase Nek1 (Homo sapiens) (UniProt Q96PY6).
T2 sequence (whole entry): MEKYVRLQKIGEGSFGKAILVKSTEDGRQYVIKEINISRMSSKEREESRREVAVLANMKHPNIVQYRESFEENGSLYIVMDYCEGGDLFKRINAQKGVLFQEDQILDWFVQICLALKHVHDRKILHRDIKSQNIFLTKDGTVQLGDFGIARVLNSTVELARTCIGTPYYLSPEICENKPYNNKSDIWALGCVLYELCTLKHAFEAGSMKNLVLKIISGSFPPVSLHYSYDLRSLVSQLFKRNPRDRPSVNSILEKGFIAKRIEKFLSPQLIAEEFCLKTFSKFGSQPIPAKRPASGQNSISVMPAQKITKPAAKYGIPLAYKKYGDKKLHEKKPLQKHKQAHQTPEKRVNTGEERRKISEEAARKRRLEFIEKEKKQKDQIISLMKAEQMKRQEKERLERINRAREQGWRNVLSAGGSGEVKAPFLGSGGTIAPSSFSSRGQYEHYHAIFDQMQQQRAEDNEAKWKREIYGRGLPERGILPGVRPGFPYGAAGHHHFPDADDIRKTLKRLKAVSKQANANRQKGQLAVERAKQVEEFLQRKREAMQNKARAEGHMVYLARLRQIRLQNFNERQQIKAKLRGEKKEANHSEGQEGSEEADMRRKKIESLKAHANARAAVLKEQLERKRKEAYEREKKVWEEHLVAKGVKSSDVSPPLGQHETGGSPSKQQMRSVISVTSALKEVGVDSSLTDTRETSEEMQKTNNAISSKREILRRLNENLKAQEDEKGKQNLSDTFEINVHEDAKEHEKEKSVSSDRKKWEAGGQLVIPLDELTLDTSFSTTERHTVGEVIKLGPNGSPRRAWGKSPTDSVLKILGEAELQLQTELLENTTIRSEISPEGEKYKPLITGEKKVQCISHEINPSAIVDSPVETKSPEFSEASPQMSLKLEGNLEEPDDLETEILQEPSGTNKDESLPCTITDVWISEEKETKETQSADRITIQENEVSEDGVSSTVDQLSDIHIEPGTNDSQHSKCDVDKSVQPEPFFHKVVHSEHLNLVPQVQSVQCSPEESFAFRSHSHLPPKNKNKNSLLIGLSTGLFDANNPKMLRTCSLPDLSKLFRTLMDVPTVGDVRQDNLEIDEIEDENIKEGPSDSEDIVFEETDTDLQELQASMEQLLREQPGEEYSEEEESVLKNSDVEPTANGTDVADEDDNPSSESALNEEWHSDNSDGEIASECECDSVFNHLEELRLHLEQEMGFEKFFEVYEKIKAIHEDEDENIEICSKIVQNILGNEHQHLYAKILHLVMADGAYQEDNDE
The note with it: at 0.1 µM.

Experiment [3] deals with T2, Serine/threonine-protein kinase Nek1 (Homo sapiens). The conditions noted are these: at 1 µM.
Experiment [4] has as its target T3, Serine/threonine-protein kinase Nek2 (Homo sapiens) (UniProt P51955).
T3 sequence (whole entry): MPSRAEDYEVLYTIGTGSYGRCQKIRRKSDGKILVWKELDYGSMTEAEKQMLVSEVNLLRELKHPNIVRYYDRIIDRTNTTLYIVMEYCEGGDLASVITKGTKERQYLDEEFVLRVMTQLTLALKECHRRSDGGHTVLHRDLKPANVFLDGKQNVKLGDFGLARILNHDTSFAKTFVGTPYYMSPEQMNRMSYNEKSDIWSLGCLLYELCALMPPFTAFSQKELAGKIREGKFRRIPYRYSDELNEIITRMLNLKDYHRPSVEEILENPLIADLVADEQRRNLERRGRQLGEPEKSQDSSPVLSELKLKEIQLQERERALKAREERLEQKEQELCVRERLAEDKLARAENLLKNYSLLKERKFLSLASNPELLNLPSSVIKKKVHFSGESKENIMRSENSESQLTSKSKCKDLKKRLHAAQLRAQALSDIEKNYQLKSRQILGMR
The note with it: at 0.1 µM.

The target of experiment [5] is T3, Serine/threonine-protein kinase Nek2 (Homo sapiens). The note with it: at 1 µM.
For experiment [6], the target named is Serine/threonine-protein kinase Nek6 (Homo sapiens) (UniProt Q9HC98). The note with it: at 0.1 µM.
Sequence of Serine/threonine-protein kinase Nek6 (Homo sapiens) (Q9HC98 whole entry): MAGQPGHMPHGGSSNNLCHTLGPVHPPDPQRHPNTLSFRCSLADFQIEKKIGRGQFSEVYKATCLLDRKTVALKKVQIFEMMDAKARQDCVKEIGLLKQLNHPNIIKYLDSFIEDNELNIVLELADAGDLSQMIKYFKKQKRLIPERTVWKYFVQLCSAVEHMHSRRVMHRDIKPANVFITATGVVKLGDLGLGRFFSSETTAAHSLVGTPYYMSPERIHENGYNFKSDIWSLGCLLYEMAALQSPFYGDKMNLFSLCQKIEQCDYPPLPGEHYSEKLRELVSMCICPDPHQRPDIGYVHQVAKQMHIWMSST
Experiment [7] has the same target. The conditions noted are these: at 1 µM.
Experiment [8] addresses Serine/threonine-protein kinase Nek7 (Homo sapiens) (UniProt Q8TDX7). The conditions noted are these: at 0.1 µM.
Experiment [9] shares this target. The conditions noted are these: at 1 µM.
Experiment [10] addresses T4, Serine/threonine-protein kinase Nek9 (Homo sapiens) (UniProt Q8TD19).
T4 sequence (whole entry): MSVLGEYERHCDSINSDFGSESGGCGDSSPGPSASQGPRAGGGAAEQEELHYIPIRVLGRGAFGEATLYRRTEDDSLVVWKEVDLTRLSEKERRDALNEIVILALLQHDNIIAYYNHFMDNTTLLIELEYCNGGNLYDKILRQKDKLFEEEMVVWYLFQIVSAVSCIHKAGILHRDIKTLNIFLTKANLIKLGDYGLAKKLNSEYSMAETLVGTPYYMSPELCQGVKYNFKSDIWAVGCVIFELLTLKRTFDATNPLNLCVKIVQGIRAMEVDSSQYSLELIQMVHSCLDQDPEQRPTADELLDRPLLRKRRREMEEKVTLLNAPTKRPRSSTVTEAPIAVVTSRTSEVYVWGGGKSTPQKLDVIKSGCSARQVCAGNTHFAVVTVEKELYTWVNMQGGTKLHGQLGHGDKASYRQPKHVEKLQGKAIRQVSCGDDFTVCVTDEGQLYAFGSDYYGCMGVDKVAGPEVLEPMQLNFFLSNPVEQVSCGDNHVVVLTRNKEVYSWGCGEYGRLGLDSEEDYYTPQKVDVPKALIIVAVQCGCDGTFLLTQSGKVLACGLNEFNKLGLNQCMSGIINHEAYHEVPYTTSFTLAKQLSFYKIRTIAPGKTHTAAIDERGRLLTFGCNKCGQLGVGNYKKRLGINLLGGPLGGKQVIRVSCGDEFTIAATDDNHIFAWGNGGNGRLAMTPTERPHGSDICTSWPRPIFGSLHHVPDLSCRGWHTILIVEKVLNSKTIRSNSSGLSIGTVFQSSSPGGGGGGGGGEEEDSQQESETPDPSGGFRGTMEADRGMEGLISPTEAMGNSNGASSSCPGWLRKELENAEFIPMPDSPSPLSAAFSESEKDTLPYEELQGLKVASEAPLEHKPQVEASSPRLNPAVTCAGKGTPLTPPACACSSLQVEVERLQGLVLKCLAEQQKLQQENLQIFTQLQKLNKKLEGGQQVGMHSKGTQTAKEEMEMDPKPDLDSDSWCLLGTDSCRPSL
The conditions noted are these: at 0.1 µM.

Experiment [11] deals with T4, Serine/threonine-protein kinase Nek9 (Homo sapiens). The note with it: at 1 µM.
Experiment [12] deals with Serine/threonine-protein kinase PLK1 (Homo sapiens) (UniProt P53350). The note with it: at 0.1 µM.
Sequence of Serine/threonine-protein kinase PLK1 (Homo sapiens) (P53350 whole entry): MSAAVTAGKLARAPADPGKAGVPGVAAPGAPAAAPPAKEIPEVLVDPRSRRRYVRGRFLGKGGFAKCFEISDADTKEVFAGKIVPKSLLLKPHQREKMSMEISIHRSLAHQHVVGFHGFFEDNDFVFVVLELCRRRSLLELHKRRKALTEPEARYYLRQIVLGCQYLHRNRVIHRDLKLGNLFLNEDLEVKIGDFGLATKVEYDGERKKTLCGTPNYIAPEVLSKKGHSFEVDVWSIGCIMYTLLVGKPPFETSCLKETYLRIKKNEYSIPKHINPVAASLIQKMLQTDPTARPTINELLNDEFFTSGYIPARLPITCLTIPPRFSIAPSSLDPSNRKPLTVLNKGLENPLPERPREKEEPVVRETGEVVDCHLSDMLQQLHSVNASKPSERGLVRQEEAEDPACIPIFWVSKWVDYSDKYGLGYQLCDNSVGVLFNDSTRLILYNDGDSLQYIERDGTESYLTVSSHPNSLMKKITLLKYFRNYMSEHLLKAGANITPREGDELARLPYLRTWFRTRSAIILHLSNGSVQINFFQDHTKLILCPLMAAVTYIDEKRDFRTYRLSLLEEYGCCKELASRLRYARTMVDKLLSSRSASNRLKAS
For experiment [13] the target is unchanged. The note with it: at 1 µM.
Experiment [14] concerns the target T5, Dual specificity protein kinase TTK (Homo sapiens) (UniProt P33981).
T5 sequence (whole entry): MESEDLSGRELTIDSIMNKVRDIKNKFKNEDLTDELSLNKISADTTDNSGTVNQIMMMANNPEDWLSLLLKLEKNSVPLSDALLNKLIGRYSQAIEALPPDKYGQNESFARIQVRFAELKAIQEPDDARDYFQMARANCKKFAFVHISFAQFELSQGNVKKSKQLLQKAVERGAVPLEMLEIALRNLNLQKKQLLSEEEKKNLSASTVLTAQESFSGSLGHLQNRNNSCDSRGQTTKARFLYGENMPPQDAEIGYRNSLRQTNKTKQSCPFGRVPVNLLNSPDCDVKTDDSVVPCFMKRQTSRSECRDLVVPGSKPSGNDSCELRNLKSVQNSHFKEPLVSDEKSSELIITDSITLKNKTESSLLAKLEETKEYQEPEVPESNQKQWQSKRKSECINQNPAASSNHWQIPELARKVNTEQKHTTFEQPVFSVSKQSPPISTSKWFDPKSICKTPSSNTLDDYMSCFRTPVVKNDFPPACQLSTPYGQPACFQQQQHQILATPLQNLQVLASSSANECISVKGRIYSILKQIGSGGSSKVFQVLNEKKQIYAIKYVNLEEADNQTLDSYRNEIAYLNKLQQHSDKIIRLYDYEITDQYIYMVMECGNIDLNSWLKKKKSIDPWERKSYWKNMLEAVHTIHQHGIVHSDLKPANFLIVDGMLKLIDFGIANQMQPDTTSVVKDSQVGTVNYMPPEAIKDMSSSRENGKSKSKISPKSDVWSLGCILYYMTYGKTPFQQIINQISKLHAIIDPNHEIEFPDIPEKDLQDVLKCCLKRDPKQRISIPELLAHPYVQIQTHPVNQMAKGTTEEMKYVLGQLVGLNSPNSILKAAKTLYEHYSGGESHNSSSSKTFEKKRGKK
The conditions noted are these: at 0.1 µM.

The test system of experiment [15] is T6, Receptor-type tyrosine-protein kinase FLT3 (Homo sapiens), P36888 [D835Y].
T6 sequence (whole entry): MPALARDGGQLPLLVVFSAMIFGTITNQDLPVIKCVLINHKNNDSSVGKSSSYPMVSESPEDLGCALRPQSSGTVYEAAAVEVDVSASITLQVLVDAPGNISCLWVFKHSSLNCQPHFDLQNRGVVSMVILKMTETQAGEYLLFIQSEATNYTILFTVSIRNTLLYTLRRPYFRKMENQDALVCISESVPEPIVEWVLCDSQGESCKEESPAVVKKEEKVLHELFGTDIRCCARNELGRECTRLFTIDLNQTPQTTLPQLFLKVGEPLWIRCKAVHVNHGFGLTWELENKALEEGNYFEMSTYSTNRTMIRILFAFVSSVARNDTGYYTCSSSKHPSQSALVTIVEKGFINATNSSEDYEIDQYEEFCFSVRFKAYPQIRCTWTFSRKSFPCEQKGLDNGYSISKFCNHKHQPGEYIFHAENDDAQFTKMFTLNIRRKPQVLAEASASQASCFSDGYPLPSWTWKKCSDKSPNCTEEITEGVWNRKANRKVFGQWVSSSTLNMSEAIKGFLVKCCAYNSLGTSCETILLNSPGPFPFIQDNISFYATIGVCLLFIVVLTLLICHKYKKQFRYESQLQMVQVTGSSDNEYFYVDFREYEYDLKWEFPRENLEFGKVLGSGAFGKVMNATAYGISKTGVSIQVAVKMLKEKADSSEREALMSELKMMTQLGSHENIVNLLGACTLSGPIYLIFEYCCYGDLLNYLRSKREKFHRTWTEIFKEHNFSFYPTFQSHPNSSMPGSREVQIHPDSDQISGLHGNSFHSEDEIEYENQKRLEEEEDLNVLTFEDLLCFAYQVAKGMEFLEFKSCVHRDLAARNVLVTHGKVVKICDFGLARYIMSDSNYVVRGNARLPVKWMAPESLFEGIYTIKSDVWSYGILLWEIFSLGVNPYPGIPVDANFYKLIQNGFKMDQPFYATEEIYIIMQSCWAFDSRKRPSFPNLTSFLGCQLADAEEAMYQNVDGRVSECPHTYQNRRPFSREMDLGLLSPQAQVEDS
The note with it: at 1 µM.

Experiment [16] concerns the target Vascular endothelial growth factor receptor 3 (Homo sapiens) (UniProt P35916). The conditions noted are these: at 0.1 µM.
For experiment [17] the target is unchanged. The conditions noted are these: at 1 µM.
For experiment [18], the target named is Macrophage colony-stimulating factor 1 receptor (Homo sapiens) (UniProt P07333). The conditions noted are these: at 0.1 µM.
Sequence of Macrophage colony-stimulating factor 1 receptor (Homo sapiens) (P07333 whole entry): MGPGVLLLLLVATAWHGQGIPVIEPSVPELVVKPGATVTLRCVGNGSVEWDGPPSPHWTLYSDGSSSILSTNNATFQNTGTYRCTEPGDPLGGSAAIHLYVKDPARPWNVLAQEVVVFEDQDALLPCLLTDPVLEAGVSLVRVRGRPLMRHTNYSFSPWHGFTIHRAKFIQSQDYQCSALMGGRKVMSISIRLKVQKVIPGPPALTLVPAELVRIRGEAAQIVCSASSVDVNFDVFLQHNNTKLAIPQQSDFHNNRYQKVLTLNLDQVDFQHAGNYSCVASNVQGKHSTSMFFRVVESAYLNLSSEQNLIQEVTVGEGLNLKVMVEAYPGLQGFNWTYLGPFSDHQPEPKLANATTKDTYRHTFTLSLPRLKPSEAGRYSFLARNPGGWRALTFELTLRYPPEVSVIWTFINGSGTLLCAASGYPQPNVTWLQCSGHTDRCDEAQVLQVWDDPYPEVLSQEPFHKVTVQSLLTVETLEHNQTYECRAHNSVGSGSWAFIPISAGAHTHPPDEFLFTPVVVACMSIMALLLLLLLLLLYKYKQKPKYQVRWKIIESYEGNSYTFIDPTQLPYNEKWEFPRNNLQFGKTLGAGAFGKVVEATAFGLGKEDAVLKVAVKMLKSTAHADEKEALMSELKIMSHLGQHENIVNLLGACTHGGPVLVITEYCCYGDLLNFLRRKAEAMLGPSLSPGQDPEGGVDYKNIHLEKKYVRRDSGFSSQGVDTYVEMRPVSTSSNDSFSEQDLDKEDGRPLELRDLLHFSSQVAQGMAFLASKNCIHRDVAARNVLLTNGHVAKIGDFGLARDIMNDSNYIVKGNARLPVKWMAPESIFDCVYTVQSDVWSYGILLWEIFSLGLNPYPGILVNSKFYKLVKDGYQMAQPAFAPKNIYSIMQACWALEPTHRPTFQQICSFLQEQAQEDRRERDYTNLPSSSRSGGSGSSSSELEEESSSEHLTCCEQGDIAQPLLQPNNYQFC
Experiment [19] shares this target. The conditions noted are these: at 1 µM.
Experiment [20] concerns the target Tyrosine-protein kinase Fyn (Homo sapiens) (UniProt P06241). The note with it: at 0.1 µM.

Molecules are shown by their SMILES.

Sequence of Vascular endothelial growth factor receptor 3 (Homo sapiens) (P35916 whole entry): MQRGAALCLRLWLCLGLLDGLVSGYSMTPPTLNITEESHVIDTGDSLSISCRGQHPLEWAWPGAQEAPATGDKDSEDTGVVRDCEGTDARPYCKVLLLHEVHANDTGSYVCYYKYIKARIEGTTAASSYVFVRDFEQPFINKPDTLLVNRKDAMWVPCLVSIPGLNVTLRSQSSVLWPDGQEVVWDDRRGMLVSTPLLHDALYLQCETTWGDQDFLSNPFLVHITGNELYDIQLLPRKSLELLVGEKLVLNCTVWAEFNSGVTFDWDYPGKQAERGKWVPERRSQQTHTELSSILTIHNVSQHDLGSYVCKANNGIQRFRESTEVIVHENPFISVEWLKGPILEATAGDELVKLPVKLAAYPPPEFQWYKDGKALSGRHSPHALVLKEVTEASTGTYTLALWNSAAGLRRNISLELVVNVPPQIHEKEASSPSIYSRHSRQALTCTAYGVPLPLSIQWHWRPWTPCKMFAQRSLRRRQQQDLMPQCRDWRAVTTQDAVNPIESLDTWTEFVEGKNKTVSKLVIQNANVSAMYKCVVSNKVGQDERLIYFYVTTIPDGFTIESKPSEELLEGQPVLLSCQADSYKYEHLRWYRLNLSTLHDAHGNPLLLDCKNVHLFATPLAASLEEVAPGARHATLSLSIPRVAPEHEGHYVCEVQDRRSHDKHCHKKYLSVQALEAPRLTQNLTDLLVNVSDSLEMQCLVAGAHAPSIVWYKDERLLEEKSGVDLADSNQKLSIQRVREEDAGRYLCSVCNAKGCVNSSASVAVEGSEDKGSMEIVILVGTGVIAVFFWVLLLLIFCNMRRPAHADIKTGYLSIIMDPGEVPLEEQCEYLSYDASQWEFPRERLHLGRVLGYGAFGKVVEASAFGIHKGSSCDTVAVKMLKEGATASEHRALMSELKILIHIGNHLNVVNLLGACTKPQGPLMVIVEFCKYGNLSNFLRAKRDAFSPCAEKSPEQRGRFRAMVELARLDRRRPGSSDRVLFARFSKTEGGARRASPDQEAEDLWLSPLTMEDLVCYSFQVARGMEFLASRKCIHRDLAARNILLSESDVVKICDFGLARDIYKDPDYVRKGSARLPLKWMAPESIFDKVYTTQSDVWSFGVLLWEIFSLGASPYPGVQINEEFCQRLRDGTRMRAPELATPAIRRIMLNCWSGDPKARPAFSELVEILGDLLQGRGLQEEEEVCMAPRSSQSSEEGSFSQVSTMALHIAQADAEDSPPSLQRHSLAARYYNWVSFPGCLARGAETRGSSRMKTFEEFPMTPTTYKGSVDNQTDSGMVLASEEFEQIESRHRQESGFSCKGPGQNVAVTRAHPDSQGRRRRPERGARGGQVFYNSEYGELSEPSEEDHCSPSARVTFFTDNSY
Sequence of Serine/threonine-protein kinase Nek7 (Homo sapiens) (Q8TDX7 whole entry, looked up): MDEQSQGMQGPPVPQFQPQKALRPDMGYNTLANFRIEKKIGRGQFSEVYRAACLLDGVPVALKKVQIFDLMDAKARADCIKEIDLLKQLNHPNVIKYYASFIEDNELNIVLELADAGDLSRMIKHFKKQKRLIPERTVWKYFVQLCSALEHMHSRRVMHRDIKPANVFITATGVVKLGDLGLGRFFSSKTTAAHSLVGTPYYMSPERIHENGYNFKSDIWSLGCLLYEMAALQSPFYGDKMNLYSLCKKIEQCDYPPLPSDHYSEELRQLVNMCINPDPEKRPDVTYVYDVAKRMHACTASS
Sequence of Tyrosine-protein kinase Fyn (Homo sapiens) (P06241 2-537 limits assumed): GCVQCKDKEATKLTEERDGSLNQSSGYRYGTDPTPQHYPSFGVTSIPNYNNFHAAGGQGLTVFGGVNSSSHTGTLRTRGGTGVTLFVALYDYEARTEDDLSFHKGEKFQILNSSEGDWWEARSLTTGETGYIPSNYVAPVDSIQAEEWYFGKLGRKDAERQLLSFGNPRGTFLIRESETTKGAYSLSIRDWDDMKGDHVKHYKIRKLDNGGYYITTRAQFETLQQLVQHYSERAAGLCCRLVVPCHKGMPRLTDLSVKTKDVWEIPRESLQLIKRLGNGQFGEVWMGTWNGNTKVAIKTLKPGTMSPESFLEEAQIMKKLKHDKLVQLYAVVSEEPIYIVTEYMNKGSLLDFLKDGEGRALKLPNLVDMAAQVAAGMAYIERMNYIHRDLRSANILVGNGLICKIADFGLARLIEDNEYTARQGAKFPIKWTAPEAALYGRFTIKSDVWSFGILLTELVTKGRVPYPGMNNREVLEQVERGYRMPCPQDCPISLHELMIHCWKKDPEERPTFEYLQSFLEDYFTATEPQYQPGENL

In the case of `NS(=O)(=O)c1ccc(Nc2cc(-c3ccc(O)c(F)c3)n[nH]2)cc1`, the inhibition (as a rule, the change of the read-out against control, counted positive when it falls) in experiment [1] is -0.51%; in experiment [2], -0.93%; in experiment [3] it was -1.21%; in experiment [4], -3.94%; in experiment [5], -3.05%; in experiment [6], -4.94%. For the same compound, the inhibition in experiment [7] was -2.21%; in [8], -0.59%; in experiment [9] it was -3.23%; in experiment [10], 5.12%; in experiment [11], 2.31%; in experiment [12] it was -1.16%. Moreover, the inhibition was -3.09% in [13]; -2.03% in experiment [14]; 34.1% in experiment [15]; 0.48% in experiment [16]; 16.5% in experiment [17]; 0.43% in [18]. Also, the inhibition in experiment [19] is 23.6%; in [20] it was 0.43%.
